The whole screen tested about 39,000 compounds, of which about 1,500 (3.8%) were called active. Only a selection was taken, and actives are over-represented in it overall.

The assay has as its system HSkMC (human skeletal muscle cells). The assay is described as follows: cytotoxicity call (relative viability < 0.9). The note with it: 10 µM.
In the case of `C[C@@H]1CN([C@H](C)CO)C(=O)c2cc(NC(=O)Nc3cccc4ccccc34)ccc2O[C@@H](C)CCCCO[C@@H]1CN(C)C(=O)C1CCCCC1`, the cytotoxicity call is “inactive”.

Turning to `C[C@H]1CN([C@@H](C)CO)C(=O)Cc2cc(NC(=O)Nc3cccc4ccccc34)ccc2O[C@H]1CN(C)C(=O)Nc1ccccc1`, the cytotoxicity call was “inactive”.

Take `C[C@H](CO)N1C[C@H](C)[C@H](CN(C)Cc2ccc(C(F)(F)F)cc2)OCCCC[C@H](C)Oc2ccc(NS(C)(=O)=O)cc2C1=O`: the cytotoxicity call is “inactive”.

On to `COc1ccc(S(=O)(=O)Nc2ccc3c(c2)C(=O)N([C@@H](C)CO)C[C@H](C)[C@H](CN(C)S(=O)(=O)c2ccccc2)O3)cc1`, for which the cytotoxicity call is “inactive”.

`C[C@H]1CCCCO[C@H](CN(C)C(=O)Nc2ccc(C(F)(F)F)cc2)[C@@H](C)CN([C@@H](C)CO)C(=O)c2cc(NS(=O)(=O)c3ccc(F)cc3)ccc2O1`: the cytotoxicity call was “active”.

Consider `Oc1ccc(C2(c3ccccc3F)CCC(F)(F)CC2)cc1`, for which the cytotoxicity call is “inactive”.

`C[C@@H]1CN([C@@H](C)CO)C(=O)c2cccc(NS(=O)(=O)c3cn(C)cn3)c2O[C@H]1CN(C)S(=O)(=O)c1cccs1`: the cytotoxicity call was “inactive”.

Turning to `COC(=O)CCCCCCC(=O)Nc1ccc(NC(=O)CCCC[P+](c2ccccc2)(c2ccccc2)c2ccccc2)cc1`, the cytotoxicity call is “inactive”.

Regarding `C[C@@H]1CN([C@@H](C)CO)C(=O)c2cc(NS(=O)(=O)c3ccc(Cl)cc3)ccc2O[C@@H](C)CCCCO[C@@H]1CN(C)C(=O)Nc1ccc(C(F)(F)F)cc1`, the cytotoxicity call is “inactive”.

In the case of `CC=Cc1ccc2n(c1=O)C[C@@H]1[C@@H](CO)[C@H](C(=O)NCC3CC3)[C@H]2N1S(=O)(=O)c1cn(C)cn1`, the cytotoxicity call was “inactive”.

Regarding `C[C@H](CO)N1C[C@H](C)[C@@H](CN(C)Cc2ccccc2)OCCCC[C@H](C)Oc2ccc(NC(=O)Nc3ccc4c(c3)OCO4)cc2C1=O`, the cytotoxicity call is “inactive”.

Turning to `C[C@@H]1CCCCO[C@@H](CN(C)CC2CC2)[C@H](C)CN([C@@H](C)CO)C(=O)c2cc(NC(=O)Nc3cccc4ccccc34)ccc2O1`, the cytotoxicity call is “inactive”.

For the molecule `C[C@@H]1CN([C@@H](C)CO)C(=O)c2cc(NC(=O)Nc3ccc(C(F)(F)F)cc3)ccc2O[C@@H]1CN(C)Cc1ccc(C(F)(F)F)cc1`, the cytotoxicity call is “active”.

Consider `CCN(CC)CCCCNc1ncc2cc(-c3c(Cl)cccc3Cl)c(NC(=O)NC(C)(C)C)nc2n1`, for which the cytotoxicity call is “inactive”.

With `C[C@H]1CN([C@@H](C)CO)S(=O)(=O)c2ccc(/C=C/c3ccccc3)cc2O[C@@H]1CN(C)C(=O)CN1CCOCC1`, the cytotoxicity call is “inactive”.

With `C[C@@H]1CN([C@H](C)CO)C(=O)c2cc(NS(=O)(=O)c3ccc(F)cc3)ccc2O[C@@H]1CN(C)Cc1ccc(-c2ccccc2)cc1`, the cytotoxicity call was “active”.

As to `CC(C)=CCCC(C)=CCO`, the cytotoxicity call is “inactive”.

Regarding `CN(C)CC(=O)N[C@H]1C=C[C@H](CC(=O)NCCN2CCCCC2)O[C@H]1CO`, the cytotoxicity call was “inactive”.

Regarding `Cc1ccc(S[C@]2(C(=O)NCCN3CCOCC3)CC(=O)N(Cc3ccccc3Cl)[C@@H]2c2ccc(CO)cc2I)cc1`, the cytotoxicity call is “inactive”.

Consider `C[C@@H]1CCCCO[C@H](CN(C)C(=O)c2ccncc2)[C@H](C)CN([C@H](C)CO)C(=O)c2cc(NS(=O)(=O)c3cn(C)cn3)ccc2O1`, for which the cytotoxicity call was “inactive”.

Turning to `CC(=O)N1[C@H](CNC(=O)CN2CCOCC2)[C@@H](c2ccccc2)[C@@H]1CO`, the cytotoxicity call was “inactive”.

For `Oc1c(Cl)cc(Cl)c(Cl)c1Cc1c(O)c(Cl)cc(Cl)c1Cl`, the cytotoxicity call is “active”.

Turning to `COc1ccc(NC(=O)N(C)C[C@H]2OCCCC[C@@H](C)Oc3ccc(NS(=O)(=O)c4ccc(Cl)cc4)cc3C(=O)N([C@@H](C)CO)C[C@@H]2C)cc1`, the cytotoxicity call is “inactive”.

`C[C@@H]1CN([C@@H](C)CO)C(=O)c2cc(N(C)C)ccc2O[C@H]1CN(C)S(C)(=O)=O`: the cytotoxicity call is “inactive”.

`C[C@H](CO)N1C[C@H](C)[C@H](CN(C)Cc2ccc(-c3ccccc3)cc2)Oc2ccc(NC(=O)NC3CCCCC3)cc2CC1=O`: the cytotoxicity call was “inactive”.

Consider `C[C@H](CO)N1C[C@H](C)[C@@H](CN(C)C(=O)Nc2ccc(C(F)(F)F)cc2)Oc2c(NC(=O)Nc3cccc4ccccc34)cccc2C1=O`, for which the cytotoxicity call was “active”.

As for `COc1ccc(S(=O)(=O)Nc2ccc3c(c2)C(=O)N([C@H](C)CO)C[C@@H](C)[C@@H](CN(C)S(C)(=O)=O)O3)cc1`, the cytotoxicity call was “inactive”.

Consider `C[C@@H]1CN([C@H](C)CO)C(=O)Cc2cc(NS(=O)(=O)c3ccccc3)ccc2O[C@@H]1CN(C)Cc1ccc(Cl)c(Cl)c1`, for which the cytotoxicity call was “active”.

As to `C[C@H](CO)N1C[C@H](C)[C@@H](CN(C)C(=O)CCN2CCCCC2)Oc2ncc(C#Cc3ccccn3)cc2C1=O`, the cytotoxicity call was “inactive”.

Consider `C[C@@H]1CN([C@@H](C)CO)C(=O)c2cc(NC(=O)Nc3ccc(C(F)(F)F)cc3)ccc2O[C@@H](C)CCCCO[C@H]1CN(C)Cc1ccc2c(c1)OCO2`, for which the cytotoxicity call is “active”.

On to `C[C@@H]1CN([C@H](C)CO)C(=O)c2cc(NC(=O)Nc3cccc4ccccc34)ccc2O[C@@H](C)CCCCO[C@H]1CN(C)Cc1ccc2c(c1)OCO2`, for which the cytotoxicity call was “inactive”.

On to `C[C@@H]1CN([C@@H](C)CO)S(=O)(=O)c2ccc(C#Cc3ccccc3F)cc2O[C@@H]1CN(C)C(=O)c1ccc2c(c1)OCO2`, for which the cytotoxicity call is “inactive”.

Regarding `COc1ccc(S(=O)(=O)N(C)C[C@@H]2OCCCC[C@H](C)Oc3ccc(NC(=O)Nc4c(C)noc4C)cc3C(=O)N([C@H](C)CO)C[C@H]2C)cc1`, the cytotoxicity call is “inactive”.

As for `C[C@@H]1CCCCO[C@@H](CN(C)C(=O)CCCN(C)C)[C@H](C)CN([C@H](C)CO)C(=O)c2cc(NC(=O)Nc3ccc(C(F)(F)F)cc3)ccc2O1`, the cytotoxicity call is “inactive”.

As to `Cc1noc(C)c1S(=O)(=O)N(C)C[C@@H]1Oc2ccc(NC(=O)Cc3cn(C)c4ccccc34)cc2CC(=O)N([C@@H](C)CO)C[C@@H]1C`, the cytotoxicity call is “active”.

On to `COc1ccc(NC(=O)Nc2ccc3c(c2)CC(=O)N([C@H](C)CO)C[C@@H](C)[C@H](CN(C)Cc2ccc(Cl)c(Cl)c2)O3)cc1`, for which the cytotoxicity call was “inactive”.

For `COc1ccc(S(=O)(=O)N(C)C[C@@H]2OCCCC[C@H](C)Oc3ccc(NS(=O)(=O)c4ccc(Cl)cc4)cc3C(=O)N([C@H](C)CO)C[C@H]2C)cc1`, the cytotoxicity call is “inactive”.

Regarding `C[C@@H]1CN([C@H](C)CO)C(=O)Cc2cc(NC(=O)Cc3cn(C)c4ccccc34)ccc2O[C@H]1CN(C)Cc1ccc(-c2ccccc2)cc1`, the cytotoxicity call is “active”.

For `Cc1ccc(S(=O)(=O)Nc2ccc3c(c2)CC(=O)N([C@H](C)CO)C[C@H](C)[C@@H](CN(C)Cc2ccncc2)O3)cc1`, the cytotoxicity call was “inactive”.

In the case of `C[C@@H]1CN([C@H](C)CO)C(=O)c2cc(NC(=O)Nc3cccc4ccccc34)ccc2O[C@H]1CN(C)Cc1ccc(C(F)(F)F)cc1`, the cytotoxicity call was “inactive”.

Regarding `C[C@H](CO)N1C[C@H](C)[C@@H](CN(C)S(=O)(=O)c2ccc(-c3ccccc3)cc2)OCc2cn(nn2)CCCC1=O`, the cytotoxicity call was “inactive”.

As for `COC(=O)CCc1ccc(OC)cc1O`, the cytotoxicity call was “inactive”.

`C[C@H]1CN([C@@H](C)CO)C(=O)Cc2cc(NS(=O)(=O)c3ccccc3)ccc2O[C@H]1CN(C)Cc1ccc(Oc2ccccc2)cc1`: the cytotoxicity call was “inactive”.

Regarding `COc1ccc(S(=O)(=O)Nc2cccc3c2O[C@@H](CN(C)S(=O)(=O)c2c(C)noc2C)[C@H](C)CN([C@H](C)CO)C3=O)cc1`, the cytotoxicity call is “inactive”.

Turning to `C[C@@H]1CN([C@H](C)CO)C(=O)CCCn2nncc2CO[C@H]1CN(C)Cc1cccc2c1OCCCO2`, the cytotoxicity call was “inactive”.

For `C[C@@H]1CN([C@@H](C)CO)S(=O)(=O)c2ccc(-c3cncnc3)cc2O[C@H]1CN(C)C(=O)c1ccc2c(c1)OCO2`, the cytotoxicity call is “inactive”.

Take `CC(C)C(=O)Nc1ccc([N+](=O)[O-])c(C(F)(F)F)c1`: the cytotoxicity call was “inactive”.

As to `C[C@H](CO)N1C[C@H](C)[C@@H](CN(C)Cc2ccc(Cl)c(Cl)c2)Oc2ccc(NS(=O)(=O)c3ccc(F)cc3)cc2C1=O`, the cytotoxicity call is “inactive”.

With `CC(C)C#Cc1cnc2c(c1)C(=O)N([C@H](C)CO)C[C@H](C)[C@H](CN(C)S(=O)(=O)c1cn(C)cn1)O2`, the cytotoxicity call is “inactive”.

Consider `CC(=O)N1CCc2nc(C(N)=O)sc2CC1`, for which the cytotoxicity call was “inactive”.

With `CC(C)NC(=O)N(C)C[C@H]1Oc2c(NC(=O)C3CCOCC3)cccc2C(=O)N([C@@H](C)CO)C[C@H]1C`, the cytotoxicity call is “inactive”.

Turning to `C[C@H]1CN([C@@H](C)CO)C(=O)Cc2cc(NC(=O)Nc3ccc(F)cc3)ccc2O[C@@H]1CN(C)CC1CCCCC1`, the cytotoxicity call was “inactive”.

Turning to `C=CCC[C@@H](Cc1ccc(F)cc1)C(=O)O[C@@H](CNC(=O)[C@H](CC=C)CC(=O)N(CCO)Cc1ccccc1)c1ccccc1`, the cytotoxicity call was “active”.

Regarding `COC12C(COC(N)=O)C3=C(C(=O)C(C)=C(N)C3=O)N1CC1NC12` (stereo not given), the cytotoxicity call is “inactive”.

For `C[C@H]1CN([C@@H](C)CO)C(=O)Cc2cc(NC(=O)c3ccncc3)ccc2O[C@H]1CN(C)S(=O)(=O)c1ccc(F)cc1`, the cytotoxicity call is “inactive”.

On to `COc1ccc(NC(=O)Nc2ccc3c(c2)C(=O)N([C@H](C)CO)C[C@H](C)[C@@H](CN(C)C(=O)Nc2cccc4ccccc24)O3)cc1`, for which the cytotoxicity call is “inactive”.

Turning to `C[C@@H]1CN([C@H](C)CO)S(=O)(=O)c2ccc(C#Cc3ccccc3)cc2O[C@@H]1CN(C)S(C)(=O)=O`, the cytotoxicity call was “inactive”.

On to `C[C@@H]1CCCCO[C@@H](CN(C)S(=O)(=O)c2ccccc2)[C@H](C)CN([C@@H](C)CO)C(=O)c2cc(NS(C)(=O)=O)ccc2O1`, for which the cytotoxicity call was “inactive”.

Consider `C[C@H]1CN([C@@H](C)CO)C(=O)c2cccc(NC(=O)Nc3ccc(C(F)(F)F)cc3)c2O[C@H]1CN(C)Cc1ccc(-c2ccccc2)cc1`, for which the cytotoxicity call is “inactive”.

Take `C[C@@H]1CCCCO[C@@H](CN(C)C(=O)c2ccccc2)[C@H](C)CN([C@H](C)CO)C(=O)c2cc(NC(=O)Nc3cccc4ccccc34)ccc2O1`: the cytotoxicity call was “inactive”.

For the molecule `C[C@H](CO)N1C[C@H](C)[C@@H](CN(C)Cc2ccc(Oc3ccccc3)cc2)Oc2c(NC(=O)C3CC3)cccc2C1=O`, the cytotoxicity call is “inactive”.

As for `O=C1C=CC(=O)N1`, the cytotoxicity call is “active”.

In the case of `CC[C@H](C)n1ncn(-c2ccc(N3CCN(c4ccc(OC[C@H]5CO[C@](Cn6cncn6)(c6ccc(Cl)cc6Cl)O5)cc4)CC3)cc2)c1=O`, the cytotoxicity call is “active”.

Consider `C[C@@H]1CN([C@H](C)CO)C(=O)c2cc(NC(=O)Nc3ccccc3)ccc2O[C@H]1CN(C)S(=O)(=O)c1cn(C)cn1`, for which the cytotoxicity call is “inactive”.

For `N#C[C@@H]1[C@H](c2ccc(C#Cc3ccccn3)cc2)[C@@H](CO)N1C(=O)CN1CCOCC1`, the cytotoxicity call is “inactive”.

`C[C@@H]1CCCCO[C@@H](CN(C)Cc2ccc(Cl)c(Cl)c2)[C@@H](C)CN([C@@H](C)CO)C(=O)c2cc(NS(=O)(=O)c3ccc(Cl)cc3)ccc2O1`: the cytotoxicity call was “active”.

As for `Cc1ccc(S(=O)(=O)N(C)C[C@@H]2Oc3ccc(NS(=O)(=O)c4cn(C)cn4)cc3C(=O)N([C@@H](C)CO)C[C@@H]2C)cc1`, the cytotoxicity call was “inactive”.

On to `C[C@@H]1CN([C@@H](C)CO)C(=O)c2cccc(NS(=O)(=O)c3cn(C)cn3)c2O[C@H]1CN(C)C(=O)Nc1ccccc1`, for which the cytotoxicity call was “inactive”.

In the case of `C[C@@H]1CN([C@@H](C)CO)C(=O)CCCn2cc(nn2)CO[C@@H]1CN(C)C(=O)Nc1cccc(C(F)(F)F)c1`, the cytotoxicity call is “inactive”.

The values are drawn from the antibiotic and cytotoxicity screens of Wong et al. (2023).
